Data published in PubChem BioAssay (Tox21).
Records with an inconclusive call do not appear. Active and inactive are the calls of the source. Calls follow the shape of the full dose curve.

The molecules below were run against Thyrotropin receptor (Homo sapiens) (UniProt P16473) (assay: qHTS assay to identify small molecule antagonists of the thyroid stimulating hormone receptor (TSHR) signaling pathway (AID 1259385; also: nearly all actives have a fitted effect of over 20% in size)). Details: TSHR-HEK293 cAMP HTRF, TSH-stimulated antagonist mode; series mostly up to 92.4 µM; activity change, negative = inhibition: at the top concentration.
Thyrotropin receptor (Homo sapiens), sequence (P16473 whole entry, looked up): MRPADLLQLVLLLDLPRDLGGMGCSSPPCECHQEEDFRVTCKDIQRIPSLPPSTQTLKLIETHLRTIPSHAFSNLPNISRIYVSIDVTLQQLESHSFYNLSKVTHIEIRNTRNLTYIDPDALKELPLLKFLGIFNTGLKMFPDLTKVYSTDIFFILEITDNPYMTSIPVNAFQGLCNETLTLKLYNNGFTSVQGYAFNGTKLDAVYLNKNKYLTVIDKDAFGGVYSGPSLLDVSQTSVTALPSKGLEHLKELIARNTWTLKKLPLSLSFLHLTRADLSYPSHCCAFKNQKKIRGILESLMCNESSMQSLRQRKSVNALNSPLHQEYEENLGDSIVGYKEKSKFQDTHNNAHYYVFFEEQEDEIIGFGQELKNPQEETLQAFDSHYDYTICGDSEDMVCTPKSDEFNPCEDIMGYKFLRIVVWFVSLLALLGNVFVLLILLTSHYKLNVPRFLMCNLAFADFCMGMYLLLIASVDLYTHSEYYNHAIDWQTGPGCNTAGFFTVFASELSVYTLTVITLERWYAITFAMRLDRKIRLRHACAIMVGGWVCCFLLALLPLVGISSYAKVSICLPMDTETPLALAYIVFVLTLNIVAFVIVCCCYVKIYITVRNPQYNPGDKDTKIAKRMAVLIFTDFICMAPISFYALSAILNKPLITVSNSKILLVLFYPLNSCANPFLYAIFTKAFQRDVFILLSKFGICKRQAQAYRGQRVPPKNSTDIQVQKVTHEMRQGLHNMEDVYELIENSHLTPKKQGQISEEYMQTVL
Description: U.S. Tox21 Program National Center for Advancing Translational Sciences [NCATS] NIH Chemical Genomics Center [NCGC] U.S. Environmental Protection Agency [EPA] National Institutes of Environmental Health Sciences [NIEHS] National Toxicology Program [NTP] U.S. Food and Drug Administration [FDA] Tox21 Assay Overview: TSHR is the receptor for thyrotropin (thyroid stimulating hormone or TSH), a member of the glycoprotein hormone family. TSH is released by the anterior pituitary gland and is the main regulator of thyroid gland growth and development. Upon binding circulating thyrotropin, a G-protein signal cascade activates adenylyl cyclase and […] cAMP concentration is increased. cAMP is a key second messenger involved extensively in cellular signal transduction pathways associated with the majority of G-protein coupled receptors (GPCRs). The activation of these GPCRs by neurotransmitters, lipids, nucleotides, peptides and hormones results in the activation or the inhibition of plasma membrane-bound adenylate cyclase through heterotrimeric G-proteins. A cell-based TSHR assay can be used to screen chemical compounds that modulate TSHR either in agonist or antagonist mode.
Tox21 Assay Protocol Summary: TSHR-Hek293 cells were dispensed at 800 cells/4uL/well in 1536-well white plates using a Multidrop dispenser. After the assay plates were incubated at a 37C/5% CO2 incubator for 18 hrs, 23 nL of compounds dissolved in DMSO, positive controls or DMSO only was transferred to the assay plate by a pin tool, followed by 1 ul medium containing Ro20-1724. For the antagonist mode screening, 1 uL of TSH was added on the top of the cell/compound mixtures to achieve a final agonist concentration of 1.5 ng/mL. After 30 min of incubation at room temperature, 2.5 ul/well of cAMP-d2 and 2.5 ul/well of anti-cAMP-cryptate were added respectively into the assay plates using a Flying Reagent Dispenser. The plates were incubated at room temperature for 1 hr. The fluorescence intensity in the plates was measured using an Envision plate reader. Each test compound was measured at 15 concentrations and in triplicates.
% is scaled to controls: 0 for no effect and ±100 for the full control effect.

SMILES | activity change, negative = inhibition
Cc1cc2nc(N)sc2cc1C | 0.218% (inactive)
CCOc1ccc(NS(=O)(=O)c2ccc(N)cc2)nn1 | 0.886% [at 42.5 µM] (inactive)
CC1CN(c2ccccc2)NC1=O (stereo not given) | 5.32% (inactive)
Cc1onc(-c2ccccc2)c1C(=O)Cl | -0.283% [at 42.5 µM] (inactive)
CN1CCC[C@@H]1Cc1c[nH]c2ccc(CCS(=O)(=O)c3ccccc3)cc12 | -0.29% [at 42.5 µM] (inactive)
O=C(O)[C@@H]1CSCN1 | 5.17% [at 42.5 µM] (inactive)
C1CSCCS1 | -1.92% (inactive)
O=C1CCCCCCCCCCC(=O)OCCO1 | -4.75% (inactive)
C[C@@H]1CN(c2c(F)c(F)c3c(=O)c(C(=O)O)cn(C4CC4)c3c2F)C[C@H](C)N1 | -7.61% [at 19 µM] (inactive)
CCOC(=O)c1cc(=O)c2c(OCC(COc3cccc4oc(C(=O)OCC)cc(=O)c34)OC(=O)[C@@H](N)CCCCN)cccc2o1 | 2.58% [at 42.5 µM] (inactive)
Oc1ccccc1F | -5.31% (inactive)
CCCCCCC | -0.426% (inactive)
NC/C=C/C(=O)O | -0.2% [at 42.5 µM] (inactive)
N#Cc1ccc(C(c2ccc(C#N)cc2)n2cncn2)cc1 | 1.93% [at 42.5 µM] (inactive)
C[C@@H](N)C(=O)O | 1.28% [at 42.5 µM] (inactive)
CCCCCOc1ccc(C2SC(=O)NC2=O)cc1OCC (stereo not given) | -7.25% [at 42.5 µM] (inactive)
CCCOCCC | 3.11% (inactive)
CC(C)OC(C)C | -5.18% (inactive)
OCc1ccccc1O | -2.08% [at 42.5 µM] (inactive)
Cc1cccc(C)c1NC(=O)CN1CCCCCC1 | -3.48% [at 42.5 µM] (inactive)

SMILES | activity change, negative = inhibition
ICCc1ccccc1 | -0.0164% (inactive)
CCCCC1CCC(=O)O1 (stereo not given) | 0.0627% (inactive)
CCCNC(C)(C)COC(=O)c1ccccc1 | 0.283% [at 42.5 µM] (inactive)
CC(C)C(=O)OCC(C)(C)C(O)C(C)C (stereo not given) | 1.95% (inactive)
CN1CCN(c2c(F)cc3c(=O)c(C(=O)O)cn4c3c2SCC4)CC1 | -6.99% [at 42.5 µM] (inactive)
CCCCCCCCCC/C=C/C#N | -1.82% (inactive)
COc1cc(C)ccc1C(C)C | 1.48% (inactive)
CC/C=C\CCOC(=O)CCCCC | 1.64% (inactive)
COC(=O)c1ccc(OC)cc1 | 0.188% (inactive)
CCOC(=O)C1CC(=O)C(=C(O)C2CC2)C(=O)C1 (stereo not given) | 4.09% (inactive)
O=C(O)c1cccc(Cl)c1Cl | -4.16% (inactive)
C=CCCCCCCCCO | 1.31% (inactive)
CCOc1ccc2nc(N)sc2c1 | 3.33% (inactive)
CN(C)C(=O)NC1(c2ccccc2)CCN(CCC[C@]2(c3ccc(Cl)c(Cl)c3)CCCN(C(=O)c3ccccc3)C2)CC1 | -0.429% [at 19 µM] (inactive)
COC(=O)N[C@H](C(=O)N[C@@H](Cc1ccccc1)[C@@H](O)CN(Cc1ccc(-c2ccccn2)cc1)NC(=O)[C@@H](NC(=O)OC)C(C)(C)C)C(C)(C)C | -1.37% [at 42.5 µM] (inactive)
C=C(C)C(=O)OCCOP(=O)(O)O | -0.045% (inactive)
CN(CC1(C)CCCO1)S(=O)(=O)c1ccc(Cl)c(S(N)(=O)=O)c1 (stereo not given) | -0.715% [at 42.5 µM] (inactive)
FC(F)(F)c1ccccc1 | 1.58% (inactive)
COC(=O)C(C)O (stereo not given) | 0.672% (inactive)
Cc1cn([C@@H]2O[C@H](CO)[C@@H](O)[C@@H]2F)c(=O)[nH]c1=O | -1.31% [at 42.5 µM] (inactive)
